AmpC inh detg: qHTS Inhibitors of AmpC Beta-Lactamase (assay with detergent). P00811. AmpC hydrolysis of nitrocefin, absorbance 480 nm, 0.01% Triton. Potency, µM (top dose mostly 114 µM), hits mostly inhibitors. 370,000 tested, 0.041% active; further: nearly all actives have a fitted effect of over 25% in size
Target sequence (P00811 whole entry, looked up): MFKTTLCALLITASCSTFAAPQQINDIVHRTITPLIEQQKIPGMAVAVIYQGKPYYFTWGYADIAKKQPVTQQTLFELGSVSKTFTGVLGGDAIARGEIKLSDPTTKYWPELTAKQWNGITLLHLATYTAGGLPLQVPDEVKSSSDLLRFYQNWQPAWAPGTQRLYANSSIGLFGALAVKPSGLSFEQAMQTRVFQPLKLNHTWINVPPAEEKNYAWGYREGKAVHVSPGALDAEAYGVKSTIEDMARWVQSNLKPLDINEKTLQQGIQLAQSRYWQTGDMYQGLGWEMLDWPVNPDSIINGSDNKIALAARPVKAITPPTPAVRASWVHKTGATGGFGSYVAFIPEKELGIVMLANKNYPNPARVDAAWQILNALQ
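20 mM phosphate pH 7.0 + 0.01% (detergent screen) or 0.0001% Triton X-100; 5.3 nM AmpC reagent; cpd preinc 15 min RT; nitrocefin (800 uM stock) to start; A480 q20 s × 4 min; Activity was normalised to no-enzyme and no-compound control wells.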
Tb PYK inh: qHTS of Trypanosoma Brucei Inhibitors; 410,000 tested, 0.12% active; TbPYK enzyme, Kinase-Glo Plus ATP luminescence, 45 min; Potency, µM (series often up to 76.8 µM), usual class: inhibitors; further: nearly all actives have a fitted effect of over 50% in size
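ADP (130 uM final) triggers the TbPYK reaction after compound addition; incubation is 45 min at room temperature. Kinase-Glo Plus is then added and luminescence imaged. Normalized data are fitted to concentration-effect curves.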
SARS PLP yeast: qHTS of Yeast-based Assay for SARS-CoV PLP. S. cerevisiae expressing SARS-CoV PLpro, growth rescue. Potency, µM (doses to about 32.9 µM), usual class: activators. 330,000 tested, 0.19% active; calls by dose curve; further: nearly all actives have a fitted effect of over 55% in size
AmpC inh no detg: qHTS Inhibitors of AmpC Beta-Lactamase (assay without detergent) | 330,000 tested, 0.52% active | Potency, µM (series often up to 57.1 µM), most hits filed as inhibitors | P00811 | AmpC nitrocefin hydrolysis, absorbance 480 nm, 0.0001% Triton; further: nearly all actives have a fitted effect of over 20% in size
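AmpC (5.3 nM in the dispensed reagent) in 20 mM phosphate pH 7.0 with 0.01% (detergent screen) or 0.0001% Triton X-100 was preincubated with compounds for 15 min at room temperature. Nitrocefin was then added from an 800 uM solution, and hydrolysis was followed at 480 nm.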
RE007 growth inh: qHTS Assay for Inhibitors of the HIV-1 protein Vpr. S. pombe RE007 Vpr strain, BacTiter-Glo ATP luminescence, 24 h. Potency, µM (top dose mostly 92.2 µM), hits mostly inhibitors. 360,000 tested, 0.21% active. AID 651644, 2012; active means well fitted falling curve with a large enough effect; inconclusive means small, poorly fitted or top-dose-only effect; inactive means no such curve, though single readings can be large or run the other way; further: nearly all actives have a fitted effect of over 50% in size
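Fission yeast strain RE007, carrying one chromosomally integrated HIV-1 vpr copy, was seeded at OD 0.01 in PMG+AL medium with 23 nL pinned compound. After 24 h at 30 °C and 99% humidity, viability was read by BacTiter-Glo luminescence.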
Sm TGR block: qHTS Assay for the Inhibitors of Schistosoma Mansoni Peroxiredoxins | Potency, µM (series often up to 114 µM), usual class: inhibitors | purified TGR, DTNB reduction, TNB absorbance 405 nm | Schistosoma mansoni thioredoxin glutathione reductase (TGR), Q962Y6 | 360,000 tested, 3% active | AID 485364, 2010; further: nearly all actives have a fitted effect of over 60% in size
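TGR 20 nM + NADPH 100 uM (dispensed conc.), cpd preinc 15 min RT; start with NADPH (500 uM addition) then DTNB (15 mM addition). Kinetic TNB absorbance, 405 nm filter. Four-parameter Hill fit across titration.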
Hits are given with their value; – = inactive; ? = inconclusive; · = not tested or not shown; [ ] = dose if it differs, or a comment. Most compounds without a hit are left out; they make up all but 3.3% or so of the library. Unless noted, the call rests on the fitted dose curve; in most records, active means well fitted curve in the direction sought with a large enough effect; inconclusive means small, poorly fitted or top-dose-only effect, or another doubt; inactive means no such curve, though single readings can be large; an effect the other way counts as inactive or inconclusive.

SMILES	AmpC inh detg	Tb PYK inh	SARS PLP yeast	AmpC inh no detg	RE007 growth inh	Sm TGR block
CCS(=O)(=O)c1ncc(Cl)c(C(=O)N2CCN(c3ccc(OC)cc3)CC2)n1	–	–	·	·	·	35.5µM
Brc1ccc(C2=CC(c3cccs3)n3ncnc3N2)cc1 (stereo not given)	–	–	–	10µM	–	22µM
Cc1nn(C(C)C(=O)NC2C(=O)N3C(C(=O)O)=C(CSc4nnnn4C)CSC23)cc1Cl (stereo not given)	–	–	–	–	–	2.2µM
O=c1c2ccccc2nc2n1CCS2(=O)=O	–	–	–	–	–	22µM
CN(C)S(=O)(=O)c1cccc(C(=O)N2CCc3ccccc32)c1	–	–	–	–	–	–
CCSc1ncc(Cl)c(C(=O)N(Cc2ccccc2)Cc2ccco2)n1	–	–	·	·	·	?
COc1ccccc1C(=O)NC(C)C(c1cccs1)N1CCOCC1 (stereo not given)	?	–	–	–	–	–
C=CCSc1nnc2c(n1)OC=Nc1ccc(Br)cc1-2	–	–	–	–	–	7.9µM
Cc1ccc(C2N3CC4(C)CN2CC(c2ccccc2)(C3)C4=O)cc1 (stereo not given)	–	–	·	·	·	–
COc1ccc(-c2noc(CCC(=O)NCc3ccco3)n2)cc1	–	–	–	–	–	40µM
O=C(c1cccc(F)c1)N1CCC2(CC1)CN(c1ccc(-c3ccccc3)cc1)C2	·	–	·	·	·	·
Cn1cnc([N+](=O)[O-])c1Sc1ncnc2nc[nH]c12	–	–	–	–	–	10µM
CN1CCc2nc(SCC(=O)Nc3cccc(F)c3)c(C#N)c(-c3cccs3)c2C1	–	–	–	–	–	20µM
Cc1ccc(-n2nc3c(c2NC(=O)CC(C)C)CS(=O)C3)cc1 (stereo not given)	–	–	–	–	–	50µM
CC[C@H]1OC(=O)C[C@@H](O)[C@H](C)[C@@H](O[C@@H]2O[C@H](C)C[C@H](N(C)C)[C@@H]2O)[C@@H](CC=O)C[C@@H](C)C(=O)/C=C\[C@]2(C)O[C@H]2[C@@H]1C	·	–	·	·	·	·
CC(C)(C)c1cc(CN2CCC(O)CC2)cc(C(C)(C)C)c1O	–	–	–	–	–	7.9µM
CCc1noc2nc(C)n(CC(=O)O)c(=O)c12	–	–	·	·	·	–
CNC(=S)NC1CC2CCCC(C1)N2Cc1ccco1 (stereo not given)	–	–	–	–	–	–
CCN(CC)C(=O)c1sc(NC(=O)C(C)Sc2nc(-c3ccccc3)cc(C(F)(F)F)n2)c(C(=O)OC)c1C (stereo not given)	–	–	·	·	·	–
CCOC(=O)N1CCN(C(=O)C2CCN(C(=O)c3ccccc3C)CC2)CC1	·	7.9µM	·	·	?	·
Cc1ccc([N+](=O)[O-])c(-c2n[nH]c(=S)n2-c2cccc(Cl)c2)c1	–	3.2µM	–	–	–	–
COc1ccc(OCCC(=O)OCC(=O)NCc2ccco2)cc1	–	?	–	–	–	50µM
CCCOC(=O)Nc1ccc([As](=O)(O)O)cc1NC(=O)OCCC	–	–	–	–	–	13µM
CC1(C)CC(=O)C(C2C3=C(CC(C)(C)CC3=O)Oc3ccccc32)=C(O)C1 (stereo not given)	–	–	–	–	–	7.9µM
Cc1ccc(NC(=O)Cn2cccc2)cc1C	–	–	–	–	–	–
SMILES	AmpC inh detg	Tb PYK inh	SARS PLP yeast	AmpC inh no detg	RE007 growth inh	Sm TGR block
CCN1C(=O)CC(N2CCC(c3nc4ccccc4[nH]3)CC2)C1=O (stereo not given)	–	–	–	–	–	–
COc1ccc(OC)c(C[C@H](C)N)c1	·	–	·	·	·	·
CN1CCN(c2ncc3nc(CCc4ccccc4)c(=O)n(CCC#N)c3n2)CC1	·	–	·	·	·	·
O=c1[nH]c(SCc2c(F)cccc2Cl)nc2c1CCC2	–	–	·	·	·	–
Cc1ccc(CNC(=O)CCc2c(C)nc3c(-c4ccc(F)cc4)c(C)nn3c2C)cc1	–	–	·	·	·	–
O=C1NC(=S)N(c2ccccc2)C(=O)/C1=C/c1ccco1	–	?	–	–	–	14µM
O=c1ccc2cc3c4c(c2o1)CCCN4CCC3	–	–	–	–	–	50µM
CN1C(=O)C2(c3ccccc31)C1CCCC=C1C(C#N)=C(N)C2(C#N)C#N (stereo not given)	?	–	–	–	–	20µM
Cc1ccc(S(=O)(=O)c2nc(-c3ccco3)oc2SCC(N)=O)cc1	–	–	–	–	–	40µM
O=C(O)c1ccc(COc2c(F)c(F)c(F)c(F)c2F)o1	–	–	–	–	–	45µM
COc1ccc(N2C(=O)/C(=C/c3cccs3)C(=O)NC2=S)cc1	–	?	–	–	–	35µM
CN(C)S(=O)(=O)c1ccccc1N=C=S	–	–	–	–	–	16µM
COc1ccc(CC(=O)N2CC(=O)Nc3ccc(F)cc3C2c2ccccc2)cc1 (stereo not given)	–	?	·	·	·	–
CCN(C(=O)c1cc2c(Cl)nc3ccccc3c2s1)c1cccc(Cl)c1	–	–	·	·	·	–
COc1ccc(C(CCN2CCCCC2)c2c(O)cc(OC)cc2OC)cc1 (stereo not given)	–	–	–	–	–	40µM
Cc1cccc(N2C(=O)N(CC(=O)C(C)(C)C)c3ccccc3S2(=O)=O)c1C	–	–	·	·	·	–
Cc1[nH]c2ccccc2c1C(=O)CN1CCC(C)CC1	–	–	–	–	–	?
O=C1[C@@H]2C[C@@H]3C[C@H]1C[C@@](O)(C3)C2	·	–	·	·	·	·
Cn1nnnc1SCC1=C(C(=O)O)N2C(=O)[C@@H](NC(=O)[C@H](O)c3ccccc3)[C@H]2SC1	–	–	–	–	–	–
CCS(=O)(=O)c1ncc(Cl)c(C(=O)N(Cc2ccccc2)c2ccc(OC)cc2)n1	–	–	·	·	·	39.8µM
CCN(CC)C(=O)c1c(C)[nH]c(=S)c(C#N)c1-c1ccco1	–	5.62µM	–	–	–	14.1µM

High-throughput results deposited in PubChem by National Center for Advancing Translational Sciences (NCATS).
